Results: PubChem BioAssay (NCATS)
Unmarked numbers belong to inactive results. Records with an inconclusive call do not appear. Entries that show only a call come without a potency. Active and inactive are the calls of the source. Calls follow the shape of the dose curve; as a rule, active = well fitted curve in the direction sought with a large enough effect; inconclusive = small, poorly fitted or top-dose-only effect, or another doubt; inactive = no such curve, though single readings can be large; an effect the other way counts as inactive or inconclusive.

Key:
[1] = target: Lysine-specific demethylase 5B (Homo sapiens) (UniProt Q9UGL1); test: Optimization screen for KDM5B Histone Demethylases FDH coupled qHTS against the LOPAC library (AID 1347166); details: KDM5B demethylation, FDH-coupled NADH fluorescence (FDH is formaldehyde dehydrogenase); series mostly up to 57.5 µM
Method in brief: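 KDM5BDeltaAP (200nM final) preincubated 10 min with compound, then 12.5uM H3K4Me3, 25uM a-ketoglutarate, ascorbate, Fe(II), NAD+ and FDH added; 50mM HEPES pH 7.5, 0.01% Tween-20. NADH fluorescence (340/450 nm) change over 30 min, room temperature.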

[2] = qHTS to identify inhibitors of the type 1 interferon - major histocompatibility complex class I in skeletal muscle: primary screen against the NCATS LOPAC collection (AID 1347405); details: iHSKM muscle cells, IFN-b-induced MHC-I HiBiT luminescence, 24 h; series mostly up to 45.9 µM;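 also: lytic HiBiT luminescence reporting HLA-B protein level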
Method in brief: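 Cells: C25cl48 human myoblasts, HiBiT-tagged HLA-B*08:01, stimulated with IFN-beta 4.0 ng/ml. Compounds are titrated 1:4.3 over 7 points from 46 uM final and incubated 24 hrs; endogenous MHC class I is quantified by HiBiT lytic luminescence.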

[3] = qHTS to identify inhibitors of the type 1 interferon - major histocompatibility complex class I in skeletal muscle: primary screen against the NCATS Pharmaceutical Collection (AID 1347407); details: human skeletal muscle cells, IFN-b-induced MHC-I HiBiT luminescence, 24 h; series mostly up to 45.9 µM;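 also: luminescence of HiBiT knocked into endogenous HLA-B as interferon-induced MHC class I level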
Method in brief: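 Immortalized human myoblasts (C25cl48) with HiBiT knocked into endogenous HLA-B*08:01 were stimulated with 4.0 ng/ml IFN-beta and treated with compounds ([…] top 46 uM) for 24 hrs at 37 C. HiBiT lytic luminescence read.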

[4] = qHTS for inhibitors of adenylyl cyclases using a fission yeast platform: a pilot screen against the NCATS LOPAC library (AID 1347410); details: S. pombe CHP2027, fbp1-GFP fluorescence, 18 h, yeast expressing mammalian AC9 and human GNAS; series mostly up to 57.5 µM
Method in brief: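 S. pombe CHP2027 (AC9-GNAS-PDE4D2) carrying PKA-repressed fbp1-GFP, incubated 18 h at 30C in EMM with LOPAC compounds at up to 57 uM. GFP gain-of-signal read by laser scanning cytometry; DMSO negative control.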

[5] = target: Protein phosphatase 1D (Homo sapiens) (UniProt O15297); test: RapidFire Mass Spectrometry qHTS Assay for Modulators of WT P53-Induced Phosphatase 1 (WIP1) (AID 1347424); details: WIP1 dephosphorylation of phosphopeptide, RapidFire MS; series mostly up to 63 µM;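 also: amount of dephosphorylated VEPPL-S-QETFS peptide product formed by WIP1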
Method in brief: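 10 nM WIP1 + cpd, 1 h RT; + 2 uM VEPPL-pS-QETFS, 5 min RT; stop 0.5% formic acid; labelled product standard 1 uM; RapidFire MS. Buffer 50 mM Tris pH 7.5, 30 mM MgCl2, 1 mM TCEP.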

[6] = target: Protein phosphatase 1D (Homo sapiens) (UniProt O15297); test: Rhodamine-PBP qHTS Assay for Modulators of WT P53-Induced Phosphatase 1 (WIP1) (AID 1347425); details: recombinant WIP1, Rhodamine-PBP phosphate fluorescence, real-time; series mostly up to 57.5 µM
Method in brief: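 5 nM WIP1 + 10 uM Rh-PBP, 50 mM Tris pH 7.5, 30 mM MgCl2, 1 mM TCEP, 0.1 mM EGTA, BSA; cpds pinned, 1 hr RT; + 10 uM phosphopeptide; fluorescence 1-min reads x 11 min; delta = f1 - f0.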

[7] = Validation qHTS assay for inhibitors of Activation Induced Cytidine Deaminase (AID): UDG Counterscreen signal (AID 1347427); details: biochemical UDG counterscreen, fluorescence signal; series mostly up to 115 µM
Method in brief: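 Counterscreen read of UDG activity (2 U/mL, 4/3x) in the FRET deamination format with AID (1 uM, 4/3x), DJC20/DJC23 substrates (250 nM, 4x), 4 h at room temperature. NaOH stop, fluorescence at 560 ex/665 em.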

[8] = target: Single-stranded DNA cytosine deaminase (Homo sapiens) (UniProt Q9GZX7); test: Validation qHTS assay for inhibitors of Activation Induced Cytidine Deaminase (AID): AID signal (AID 1347429); details: Recombinant AID, FRET ssDNA deamination with UDG, fluorescence; series mostly up to 115 µM
Method in brief: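 In this coupled qHTS, AID deaminates a FRET-labelled ssDNA substrate in the presence of UDG over 4 hr at room temperature. Compounds span up to 114 uM final.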

[9] = Primary qHTS for inhibitors of La Crosse Virus (LACV) - induced cell death in SH-SY5Y cells (AID 1508616); details: SH-SY5Y LACV cytopathicity rescue, ATP luminescence, 6 d; series mostly up to 4.29 µM;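 also: top concentration of the series differs between compounds; higher means more rescue of cells from virus-induced death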
Method in brief: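 Readout was luminescence from ATPLite 1step added after a 6-day LACV infection (0.01 MOI) of SH-SY5Y cells that had received pin-transferred compound 24 hr after seeding.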

[10] = target: Calcium and integrin-binding protein 1 (Homo sapiens) (UniProt Q99828); test: Validation qHTS for Identification of Calcium Integrin Binding protein 1 (CIB1) Competitor (AID 1508618); details: CIB1-GST / FITC-alphaIIb peptide fluorescence polarization; series mostly up to 114 µM
Method in brief: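 Displacement of FITC-alphaIIb peptide (100 nM) from CIB1-GST (1 uM) is monitored by polarization in quantitative HTS format; buffer carries 5 mM CaCl2 and 125 mM NaCl at pH 7.4, incubations are at room temperature.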

[11] = qHTS to identify inhibitors of the type 1 interferon - major histocompatibility complex class I in skeletal muscle: primary screen against the NCATS Mechanism Interrogation Plate v5.0 (MIPE) Libary (AID 1347411); details: iHSKM cells + IFN-b, HiBiT-tagged MHC-I luminescence, 24 h; series mostly up to 45.8 µM; also: nearly all actives have a fitted effect of over 65% in size; also: potency is read from the fitted curve at half-maximal effect
Method in brief: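 Cells were genome-edited human myoblasts carrying a HiBit tag on endogenous HLA-B. They were treated with IFN-beta (4.0 ng/ml) and titrated compounds (top 46 uM) for 24 hrs before lytic HiBiT detection.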

[12] = target: Calcium and integrin-binding protein 1 (Homo sapiens) (UniProt Q99828); test: Confirmatory qHTS for Identification of Calcium Integrin Binding Protein 1 (CIB1) Competitor (AID 1508617); details: CIB1 binding competition assay, biochemical qHTS; series mostly up to 114 µM; also: potency is read from the fitted curve at half-maximal effect; nearly all actives have a fitted effect of over 65% in size
Method in brief: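 Confirmatory qHTS measures displacement of a FITC-alphaIIb peptide (100 nM) from CIB1-GST (1 uM) by fluorescence polarization. Calcium-containing HEPES buffer, pH 7.4; two 15 min room-temperature incubations.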

[13] = Vero cells viability qHTS for Zika virus inhibitors (AID 1347167); details: cytotoxicity counter-screen (Zika); series mostly up to 45.9 µM
Method in brief: (§1)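 Compounds were tested in concentration series on cells grown in DMEM containing 4% FBS. After 24 to 48 hours, cellular ATP was measured by luminescence with CellTiter Glo.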

[14] = HepG2 cells viability qHTS for Zika virus inhibitors (AID 1347168); details: Zika counter-screen; series mostly up to 45.9 µM
Method in brief: as §1

[15] = Tertiary RLuc qRT-PCR qHTS assay for Zika virus inhibitors (AID 1347169); details: infected Vero cells, reporter luminescence, 48-72 h; series mostly up to 45.9 µM; also: top concentration of the series differs between compounds; nearly all actives have a fitted effect of over 55% in size
Method in brief: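 Vero cells (1,000/well) infected with recombinant ZIKV-RLuc (Cambodian) at MOI 1-2 after compound addition, 48-72 hrs at 37 degrees C. Live-cell Renilla luciferase substrate added; luminescence read after 1-1.5 hrs.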

Chain of Calcium and integrin-binding protein 1 (Homo sapiens) (Q99828 whole entry, looked up): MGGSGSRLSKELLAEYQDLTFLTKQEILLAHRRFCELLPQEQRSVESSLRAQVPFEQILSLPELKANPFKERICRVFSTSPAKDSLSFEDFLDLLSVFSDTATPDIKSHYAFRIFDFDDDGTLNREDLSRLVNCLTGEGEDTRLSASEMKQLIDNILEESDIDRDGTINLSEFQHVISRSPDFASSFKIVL
Chain of Lysine-specific demethylase 5B (Homo sapiens) (Q9UGL1 whole entry, looked up): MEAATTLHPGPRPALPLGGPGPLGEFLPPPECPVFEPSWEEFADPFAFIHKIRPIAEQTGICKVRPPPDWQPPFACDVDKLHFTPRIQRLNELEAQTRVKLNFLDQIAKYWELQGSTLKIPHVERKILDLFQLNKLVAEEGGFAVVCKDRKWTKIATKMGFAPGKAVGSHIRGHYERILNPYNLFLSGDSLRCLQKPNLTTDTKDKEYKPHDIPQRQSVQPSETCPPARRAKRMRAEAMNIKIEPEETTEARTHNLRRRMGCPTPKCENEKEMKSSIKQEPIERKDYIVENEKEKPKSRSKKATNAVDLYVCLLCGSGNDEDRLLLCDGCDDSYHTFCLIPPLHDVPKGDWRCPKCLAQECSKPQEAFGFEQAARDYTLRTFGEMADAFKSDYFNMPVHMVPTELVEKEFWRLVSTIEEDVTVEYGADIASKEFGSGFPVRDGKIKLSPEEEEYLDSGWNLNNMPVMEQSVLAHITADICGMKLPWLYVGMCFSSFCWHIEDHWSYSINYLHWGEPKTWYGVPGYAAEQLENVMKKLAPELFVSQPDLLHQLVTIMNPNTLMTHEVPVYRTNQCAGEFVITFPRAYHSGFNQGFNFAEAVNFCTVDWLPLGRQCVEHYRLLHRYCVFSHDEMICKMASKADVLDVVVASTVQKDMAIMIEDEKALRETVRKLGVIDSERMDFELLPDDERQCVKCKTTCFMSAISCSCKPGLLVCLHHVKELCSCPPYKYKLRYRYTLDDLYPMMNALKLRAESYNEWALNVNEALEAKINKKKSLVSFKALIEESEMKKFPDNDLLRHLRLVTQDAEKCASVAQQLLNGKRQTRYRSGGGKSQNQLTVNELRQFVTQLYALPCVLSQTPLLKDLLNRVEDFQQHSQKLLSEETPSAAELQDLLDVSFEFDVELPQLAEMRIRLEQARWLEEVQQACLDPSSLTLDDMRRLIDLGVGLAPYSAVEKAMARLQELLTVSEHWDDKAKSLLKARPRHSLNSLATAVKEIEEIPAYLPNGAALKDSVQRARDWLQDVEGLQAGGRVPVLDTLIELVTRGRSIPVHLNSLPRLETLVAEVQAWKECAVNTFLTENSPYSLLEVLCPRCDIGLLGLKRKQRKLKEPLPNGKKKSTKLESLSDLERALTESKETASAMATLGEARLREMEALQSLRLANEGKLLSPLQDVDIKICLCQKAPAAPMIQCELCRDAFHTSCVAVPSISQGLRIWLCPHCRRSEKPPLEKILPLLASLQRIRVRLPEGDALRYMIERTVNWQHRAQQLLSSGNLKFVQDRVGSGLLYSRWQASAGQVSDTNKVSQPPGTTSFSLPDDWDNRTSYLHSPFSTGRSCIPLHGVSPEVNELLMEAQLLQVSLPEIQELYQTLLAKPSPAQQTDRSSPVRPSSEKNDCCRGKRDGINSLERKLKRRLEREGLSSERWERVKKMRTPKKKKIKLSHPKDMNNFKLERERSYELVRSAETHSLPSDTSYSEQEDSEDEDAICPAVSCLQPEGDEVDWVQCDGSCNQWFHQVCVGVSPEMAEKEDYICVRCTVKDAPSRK
Chain of Single-stranded DNA cytosine deaminase (Homo sapiens) (Q9GZX7 whole entry, looked up): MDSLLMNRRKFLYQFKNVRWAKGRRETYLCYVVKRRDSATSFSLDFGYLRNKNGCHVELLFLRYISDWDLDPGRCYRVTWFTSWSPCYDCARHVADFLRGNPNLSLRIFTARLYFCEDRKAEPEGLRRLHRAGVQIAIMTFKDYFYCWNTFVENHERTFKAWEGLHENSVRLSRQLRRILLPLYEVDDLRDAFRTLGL
Chain of Protein phosphatase 1D (Homo sapiens) (O15297 whole entry, looked up): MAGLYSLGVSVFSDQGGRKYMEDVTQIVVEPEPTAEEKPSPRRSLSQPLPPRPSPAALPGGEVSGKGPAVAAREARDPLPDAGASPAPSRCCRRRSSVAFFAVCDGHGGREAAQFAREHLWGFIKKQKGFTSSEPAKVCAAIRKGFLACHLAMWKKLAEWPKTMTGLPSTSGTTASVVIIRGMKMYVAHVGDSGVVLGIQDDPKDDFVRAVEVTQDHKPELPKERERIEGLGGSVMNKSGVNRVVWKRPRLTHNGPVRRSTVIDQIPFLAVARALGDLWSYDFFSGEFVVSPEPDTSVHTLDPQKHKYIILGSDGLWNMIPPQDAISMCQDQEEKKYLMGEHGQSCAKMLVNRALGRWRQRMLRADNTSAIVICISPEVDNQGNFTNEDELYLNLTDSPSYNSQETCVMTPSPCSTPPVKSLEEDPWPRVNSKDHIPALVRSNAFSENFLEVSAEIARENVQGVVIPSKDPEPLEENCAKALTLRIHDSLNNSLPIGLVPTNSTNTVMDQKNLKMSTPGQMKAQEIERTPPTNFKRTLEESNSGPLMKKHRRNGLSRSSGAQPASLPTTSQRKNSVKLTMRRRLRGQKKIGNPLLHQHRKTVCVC

Row | Compound | outcome [1] | Potency [2] | outcome [3] | outcome [4] | Potency [5] | outcome [6] | outcome [7] | Potency [8] | outcome [9] | Potency [10] | Potency [11] | Potency [12] | outcome [13] | outcome [14] | Potency [15]
1 | CC(C)NCC(O)COc1ccc(COCCOC(C)C)cc1 (stereo not drawn) | inactive | inactive | inactive | inactive | inactive | inactive | inactive | inactive | inactive | inactive | – | – | – | – | –
2 | O=C(O)COCCN1CCN(C(c2ccccc2)c2ccc(Cl)cc2)CC1 (stereo not drawn) | inactive | inactive | inactive | inactive | inactive | inactive | inactive | inactive | inactive | inactive | – | – | – | – | –
3 | O=C(Nc1nc2ccccc2n1CCN1CCOCC1)c1cccc([N+](=O)[O-])c1 | inactive | – | – | inactive | – | – | inactive | inactive | inactive | inactive | inactive | – | – | – | –
4 | NNCCc1ccccc1 | – | inactive | inactive | inactive | inactive | inactive | – | inactive | inactive | inactive | inactive | – | – | – | –
5 | CC(=O)Oc1ccccc1C(=O)O | – | inactive | inactive | inactive | inactive | inactive | inactive | inactive | inactive | inactive | inactive | – | – | – | –
6 | COc1ccc2nc(S(=O)Cc3ncc(C)c(OC)c3C)[nH]c2c1 (stereo not drawn) | – | – | inactive | – | inactive | inactive | – | – | inactive | – | inactive | 39.8 µM (active) | – | – | –
7 | C[C@]12CCC(=O)C=C1CC[C@@H]1[C@@H]2[C@@H](O)C[C@@]2(C)[C@H]1CC[C@]2(O)C(=O)CO | inactive | inactive | inactive | inactive | inactive | inactive | – | – | inactive | – | inactive | – | – | – | –
8 | CCCC(CCC)C(=O)O | inactive | inactive | inactive | inactive | inactive | inactive | inactive | inactive | inactive | inactive | inactive | – | – | – | –
9 | OC(CN1CCC(Cc2ccc(F)cc2)CC1)c1ccc(Cl)cc1 (stereo not drawn) | inactive | – | inactive | inactive | inactive | inactive | inactive | inactive | inactive | inactive | – | – | – | – | –
10 | N=c1nc(N2CCCCC2)cc(N)n1O | inactive | inactive | inactive | inactive | inactive | inactive | inactive | inactive | inactive | – | – | – | – | – | –
11 | CCC(C)N(C)C(=O)c1cc2ccccc2c(-c2ccccc2Cl)n1 (stereo not drawn) | inactive | inactive | – | inactive | – | – | inactive | inactive | inactive | inactive | inactive | – | – | – | –
12 | CCCCNc1cc(C(=O)O)cc(S(N)(=O)=O)c1Oc1ccccc1 | – | inactive | inactive | inactive | inactive | inactive | inactive | inactive | inactive | inactive | inactive | – | inactive | inactive | inactive
13 | Cc1oncc1C(=O)Nc1ccc(C(F)(F)F)cc1 | inactive | – | – | inactive | inactive | inactive | inactive | inactive | inactive | inactive | 18.6 µM (active) | – | – | – | –
14 | O=C1CCc2cc(OCCCCc3nnnn3C3CCCCC3)ccc2N1 | inactive | inactive | inactive | inactive | inactive | inactive | inactive | inactive | inactive | inactive | inactive | – | – | – | –
15 | O=C(C1CC1)N1CC[C@@H](Cn2c(-c3ccc(-c4ccc5occc5c4)cc3)nc3cnccc32)C1 | – | – | – | – | – | – | – | – | – | – | inactive | – | inactive | inactive | –
16 | NCCc1ccc(O)c(O)c1 | – | inactive | inactive | inactive | inactive | inactive | inactive | inactive | inactive | inactive | inactive | – | – | – | –
17 | NC(N)=NC(=O)c1nc(Cl)c(N)nc1N | – | inactive | inactive | inactive | inactive | inactive | inactive | inactive | inactive | inactive | inactive | – | – | – | –
18 | Cc1cccc(-c2[nH]c(C(C)(C)C)nc2-c2ccc3nccnc3c2)n1 | inactive | inactive | – | inactive | – | – | inactive | inactive | inactive | inactive | inactive | – | – | – | –
19 | CCc1ccc(CCOc2ccc(CC3SC(=O)NC3=O)cc2)nc1 (stereo not drawn) | – | – | inactive | – | inactive | – | – | – | inactive | – | inactive | – | – | – | –
20 | CNC(=O)c1ccccc1Sc1ccc2c(/C=C/c3ccccn3)n[nH]c2c1 | – | – | – | – | inactive | – | – | – | – | – | – | – | – | – | –
21 | Nc1ncnc2nc(-c3ccc(N4CCOCC4)nc3)cc(-c3cccc(Br)c3)c12 | – | – | – | – | – | – | inactive | inactive | – | – | – | – | – | – | –
